Source: PubChem BioAssay AID463173 (ICCB-Longwood Screening Facility, Harvard Medical School, 2010)
The campaign covered roughly 52,000 compounds. About 4,300 (8.3%) were called active. This excerpt belongs to a sample that is enriched for actives. Unmarked numbers belong to inactive results. Cut-off read from the data, not from the text of the source: active = survival mostly below about 52% (no sharp cut-off); inactive = mostly above about 56%.

What follows are compounds tested on DeltatarO mutant (assay: S. aureus survival, RN4220 and DeltatarO strains – OD600, teichoic acid synthesis inhibitors, primary screen (AID 463173)). Conditions: S. aureus RN4220 wild type/DeltatarO growth, OD600, 18 h, stronger effect = lower value, screened at 18.75 µg/mL (by protocol).

Row | Compound | survival
1 | Cc1ccc(NC(=O)Cn2c(=O)ccc3cc(S(=O)(=O)N4CCCC4)ccc32)cc1C | 98%
2 | CC(C)NC(=O)C1CCN(Cc2ccccc2Cl)CC1 | 92%
3 | O=C(Nc1cc2c(cc1C(=O)c1cccc(Br)c1)OCCO2)c1ccccc1F | 28% (active)
4 | COc1ccc(Cn2ccc3nc(C)c(C(=O)Nc4cccc(SC)c4)cc3c2=O)cc1 | 95%
5 | O=C(c1ccc2c(c1)OCCO2)N(Cc1cccnc1)c1nc2c(F)cc(F)cc2s1 | 88%
6 | COc1ccc(CCCc2nnc(SCC(=O)Nc3cccc(F)c3C)o2)cc1 | 39% (active)
7 | CCOc1ccc(C2N3CC4(C(C)C)CN2CC(C(C)C)(C3)C4=O)cc1OC (centres undefined) | 91%
8 | O=C(Cc1ccc(Cl)cc1)Nc1ccc2oc(-c3ccccc3F)nc2c1 | 118%
9 | COc1ccc(CC(=O)Nc2ccc(-c3nc4ccccc4s3)cc2Cl)cc1 | 69%
10 | Cc1ccc(CN2CCC(CNc3ncnc4onc(-c5ccc(F)cc5)c34)CC2)cc1 | -2% (active)
11 | Cc1cc(C)cc(NC(c2cccc(Cl)c2)c2nnc(-c3ccccc3)o2)c1 (centres undefined) | 92%
12 | Cc1ccc(-c2nnc(NC(=O)c3ccc4c(c3)OCCO4)o2)c(C)c1 | 96%
13 | COc1ccc(NC(=O)c2sc3nc4c(cc3c2N)CN(Cc2ccccc2)CC4)c(OC)c1 | 47% (active)
14 | CCOc1ccc(OCc2ccc(C(=O)Nc3cc(OC)c(OC)c(OC)c3)o2)cc1 | 54% (active)
15 | COc1ccc(NC(=O)C(C)n2nc(-c3cc(C)ccc3C)c3c(c2=O)CCCC3)cc1 (centres undefined) | 38% (active)
16 | COc1cccc(C(=O)N2CC(C)OC(C)C2)c1 (centres undefined) | 65%
17 | CCOC(=O)CSc1nc2sc3c(c2c(=O)n1-c1ccccc1)CC(C(C)C)OC3 (centres undefined) | 96%
18 | COc1cccc(Cc2nc3ccccc3nc2SCC(=O)Nc2cccc(C)c2)c1 | 94%
19 | Cc1cccc(C)c1NC(=O)c1nc(S(C)(=O)=O)ncc1N(Cc1ccc(F)cc1)Cc1ccco1 | 46%
20 | Cc1ccc2c(Sc3ccc(Cl)cc3)c(C(=O)N3CCCCC3)[nH]c2c1 | 85%
21 | Cc1ccc2c(=O)cc(C(=O)Nc3nc4ccc(Cl)cc4s3)oc2c1 | 25% (active)
22 | Cc1cccc(NC(=O)CSc2cn(CC(=O)N3CCOCC3)c3ccccc23)c1 | 82%
23 | Nc1c(C(=O)Nc2ccccc2)sc2nc3c(cc12)CN(Cc1ccccc1)CC3 | 63%
24 | Cc1ccc(CCNC(=O)CCCn2c(=O)c3ccccc3n(Cc3ccccc3C)c2=O)cc1 | 88%
25 | CC(C)Cc1cc(C(=O)O)nc(=O)[nH]1 | 105%

Row | Compound | survival
26 | Cc1ccc(-n2c(=O)c3c4c(sc3n(CC(=O)C(C)(C)C)c2=O)CCCCC4)cc1C | 89%
27 | CCc1ccccc1NC(=O)Cn1c(=O)n(CCCS(=O)(=O)C2CCCCC2)c(=O)c2ccccc21 | 86%
28 | CCOc1ccc(-n2c(=O)c3c4c(sc3n(CC(=O)NC(C)CC)c2=O)CCCCC4)cc1 (centres undefined) | 98%
29 | Cn1c(SCc2ccccc2Cl)nc(=O)c2c1NC(=O)CC2c1cc(F)ccc1F (centres undefined) | 45%
30 | COc1ccc(OC)c(NC(=O)CSc2c3c(nc4ccccc24)CCCC3)c1 | 93%
31 | COc1cccc2c(=O)cc(C)[nH]c12 | 88%
32 | O=c1c2cnn(-c3ccc(F)cc3)c2ncn1Cc1ccc(F)cc1 | 106%
33 | CCCCNC(=O)C1CCN(Cc2cccc(OC)c2O)CC1 | 78%
34 | Cc1ccccc1NC(=S)N1CCC(NC(=O)C(C)(C)C)CC1 | 92%
35 | Cc1ccc(NS(=O)(=O)c2ccc(NC(=O)N3CCCC3)cc2)cc1C | 75%
36 | Cc1ccc(NC(=O)c2oc3ccc(S(=O)(=O)N(C)C4CCCCC4)cc3c2C)cc1Cl | 95%
37 | COC(=O)c1cc2oc3ccccc3c2n1Cc1ccccc1Cl | 72%
38 | CCc1ccc(-n2nc(CO)c(C(=O)NCCOC)n2)cc1 | 56%
39 | COc1ccccc1NS(=O)(=O)c1cn(C)c(C)n1 | 37% (active)
40 | COc1ccc(Cc2nc3ccc(C(=O)NCc4cc(Br)ccc4OC)cc3o2)cc1 | 93%
41 | Cc1ccc(SCc2nc(-c3ccc(C(=O)NCc4ccc(Cl)cc4)cc3)oc2C)cc1 | 76%
42 | CCOC(=O)c1cc(-c2ccc(F)cc2)n(CCC(=O)Nc2cc(OC)cc(OC)c2)c1C | 71%
43 | Cc1ccc(Cl)cc1N1CCN(CCCNC(=O)c2ccc3nc(N4CCCCC4)sc3c2)CC1 | 77%
44 | COc1ccc(CCNC(=O)CCc2c(C)nc3c(c(C)nn3-c3ccc(C)cc3)c2C)c(OC)c1 | 107%
45 | Cc1cc(O)c(C(c2ccccc2Cl)N2CCCCC2)c(=O)n1Cc1ccco1 (centres undefined) | 76%
46 | CC(=O)N1CCc2c(sc3nc(SCC(C)C)n(-c4ccc(F)c(Cl)c4)c(=O)c23)C1 | 63%
47 | COc1cc(-c2noc(CCC(=O)Nc3cc(C)ccc3C)n2)cc(OC)c1OC | 81%
48 | Cc1ccc(N2CC(NC(=O)C3CC3)CC2=O)cc1C (centres undefined) | 94%
49 | O=C(CSc1nc2c(c(=O)[nH]1)CCC2)Nc1ccccc1C(F)(F)F | 72%
50 | O=C(NCc1cccc(F)c1)c1ccc(NC(=O)c2nsc3ccccc23)cc1 | -2% (active)

Row | Compound | survival
51 | CCOC(=O)c1c(NC(=O)CS(=O)(=O)c2ccc(Cl)cc2)sc2c1CCCC2 | 77%
52 | CCOC(=O)c1c(NC(=O)c2nc(SC(C)C)ncc2Cl)sc2c1CCCC2 | 56% (active)
53 | Cc1cccc(NC(=O)c2ccc(-c3ccccc3)s2)c1 | 82%
54 | CCOC(=O)c1c(C)oc2c1cc(NS(=O)(=O)c1ccc(C)cc1)c1ccccc12 | 56%
55 | O=c1c2oc3ccccc3c2n(Cc2ccc(Cl)cc2)c(=O)n1Cc1ccccc1 | 108%
56 | Cc1cc(C)cc(N(C)S(=O)(=O)c2nnc(NC(=O)COc3ccc(Cl)cc3)s2)c1 | 80%
57 | COc1ccc(-c2nc(S(=O)(=O)c3ccc(C)cc3)c(NCc3ccccc3)o2)cc1 | 67%
58 | Oc1ccc(-c2nc3ccc(Cl)cn3c2Nc2ccc3c(c2)OCO3)cc1 | 106%
59 | COCCN1C(=O)N(c2cccc(OC)c2)C(=O)C1CC(=O)Nc1ccccc1 (centres undefined) | 139%
60 | COc1ccc(-c2ccc(CCC(=O)O)n2-c2ccc(Cl)cc2C)cc1 | 47% (active)
61 | Cc1ccc(NC(=O)CN2C(=O)CCn3nc(-c4cccn4C)cc32)c(Cl)c1 | 115%
62 | CCCCN(CCCC)c1nc(-c2ccccc2)nc2ccccc12 | 30%
63 | c1ccc(-c2nnc(SCc3cccnc3)o2)cc1 | 54% (active)
64 | COc1ccc(NC(=O)CSc2nc(-c3cccs3)cc(C(F)(F)F)n2)cc1Cl | 37% (active)
65 | Cn1c(SCc2ccc(F)cc2)nc2ccc(C(=O)NCc3ccccc3)cc21 | 49%
66 | O=C(Nc1ccccc1)c1ccc2c(O)c(S(=O)(=O)c3ccc(Cl)cc3)c(=O)[nH]c2c1 | 74%
67 | CC1CCN(C(=O)c2cnn(-c3cccc(Cl)c3)c2C2CCN(C(=O)OC(C)(C)C)CC2)CC1 | 78%
68 | COC(=O)c1cc2sccc2n1Cc1nc(-c2ccc(Cl)cc2)oc1C | 90%
69 | COc1ccc(-c2[nH]c3ccccc3c2SCCNC(=O)c2cc(OC)c(OC)c(OC)c2)cc1 | 62%
70 | CCC1Oc2ccc(C)cc2N(CC(=O)NCCc2ccccc2)C1=O (centres undefined) | 80%
71 | Cc1cccc(NC(=O)CN(c2ccc(C(C)C)cc2)S(=O)(=O)c2c(C)nn(C)c2C)c1C | 42% (active)
72 | CCc1nnc(NC(=O)c2nc(SCc3ccc(F)cc3)ncc2Cl)s1 | 29% (active)
73 | Cc1sc2nc(CN3CCN(C(=O)c4ccco4)CC3)n(C(=O)c3ccco3)c(=O)c2c1C | 86%
74 | O=C(Nc1ccc2nc(SCC(=O)N3CCCC3)sc2c1)c1cccc(Br)c1 | 57%
75 | COc1ccccc1C(=O)Nc1nc2nc(C)c(Cc3ccccc3)c(=O)n2[nH]1 | 111%

Row | Compound | survival
76 | CCC(=O)Nc1ccccc1-c1nc2ccccc2n(C(C)C(=O)Nc2cccc(Cl)c2C)c1=O (centres undefined) | 42% (active)
77 | Cc1ccccc1OCc1cc(=O)n2c(-c3ccccc3)csc2n1 | 69%
78 | COc1ccc2[nH]cc(CCN=C(NC(=O)c3ccccc3F)Nc3nc(C)cc(C)n3)c2c1 | 99%
79 | O=C(Nc1ccc(F)cc1)Nc1csc2c1CCCC2 | 4% (active)
80 | COc1ccc(CNC(=O)c2cnn3c(C)c(Cc4ccc(F)cc4)c(C)nc23)cc1 | 80%
81 | CCN(CC)S(=O)(=O)c1ccc(NC(=O)CCc2c(C)nc3cc(-c4ccc(Cl)cc4)nn3c2C)cc1 | 92%
82 | Cn1c(=O)c2[nH]c(=S)[nH]c2n(C)c1=O | 103%
83 | Cc1c(CNC2CCCCCC2)c(C(=O)O)c(C)n1Cc1ccc(F)cc1Cl | 80%
84 | CNC(=O)C1CCC(Cn2c(=O)c3sccc3n(CC(=O)Nc3ccc(C)cc3C)c2=O)CC1 (centres undefined) | 87%
85 | COc1cc(/C=C(\C#N)c2nc3ccccc3n2C)cc(OC)c1OC | 47% (active)
86 | Cc1cc(C)c2c(CC(=O)Nc3ccccc3C(F)(F)F)coc2c1 | 72%
87 | COc1ccc(-c2nc(SCC(=O)NCCc3ccc(OC)c(OC)c3)n[nH]2)cc1 | 88%
88 | Cc1ccc(CNC(=O)CCS(=O)(=O)c2ccc3c(c2)CC(C)N3C(=O)C2CC2)cc1 (centres undefined) | 91%
89 | CC(=O)Nc1ccc(S(=O)(=O)N2CCC(c3ccncc3)CC2)cc1 | -5% (active)
90 | CCCN(CCC)C(=O)Cn1c(=O)n(-c2cccc(C(F)(F)F)c2)c(=O)c2c(C)c(C)sc21 | 44%
91 | COc1ccc(CC(=O)Nc2ccc3nc(Nc4cccc(Cl)c4)cc(C)c3c2)cc1 | 98%
92 | Cc1cccc(C(=O)Nc2nnc(S(=O)(=O)N3CCC(C)CC3)s2)c1 | 35% (active)
93 | CC(NC1=NCCN1)C(=O)O (centres undefined) | 97%
94 | COc1cc(C(c2nnnn2C2CCCCC2)N2CCc3ccccc3C2)ccc1O (centres undefined) | 62%
95 | Cc1ccc2nc(C)cc(C(=O)O)c2c1 | 99%
96 | CCC(Sc1ncnc2sc3c(c12)CCCC3)C(=O)OCC(C)C (centres undefined) | -6% (active)
97 | CS(=O)(=O)c1oc(-c2ccc(F)cc2)nc1S(=O)(=O)c1ccc(Cl)cc1 | -5% (active)
98 | CCOC(=O)c1ccc(N2C(=O)c3[nH]nc(-c4ccccc4)c3C2c2ccc(CC)cc2)cc1 (centres undefined) | 100%
99 | COc1ccc(CC(CC(=O)O)C(=O)NCc2ccccc2)cc1 (centres undefined) | 81%
